# In PubChem BioAssay:
# The source made the active and inactive calls.
# Legend:
# [1] = compound effects on lung adenocarcinoma cell viability – A549, calcein-AM fluorescence, 48 h, basal, profiling panel (AID 1162); details: higher = more signal; also: test concentration not given here
# [2] = compound effects on differentiated 3T3-L1 adipocyte viability – cell-based, 3T3-L1 adipocytes, calcein-AM fluorescence, 48 h, basal, profiling panel (AID 1163); details: 3T3-L1 adipocytes viability, higher = more signal; also: test concentration not given here
# [3] = compound effects on hepatocellular carcinoma cell viability – HepG2, calcein-AM fluorescence, 48 h, basal, profiling panel (AID 1164); details: higher = more signal; also: test concentration not given here
# [4] = compound effects on multiple myeloma cell viability – MM1S, calcein-AM fluorescence, 48 h, basal, profiling panel (AID 1165); details: higher = more signal;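 also: viability of MM1S multiple myeloma cells under basal unstimulated conditions; test concentration not given here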
# [5] = calcein-AM signal in unstimulated myeloma cells – cell-based, calcein-AM fluorescence, 48 h, PK04 Diversity Set, profiling panel (AID 1166); details: RPMI8226 myeloma viability, higher = more signal;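 also: cells grown under basal conditions without added stimulus; test concentration not given here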
# [6] = JC-1 mitochondrial signal, unstimulated HepG2 cells – cell-based, JC-1 fluorescence, 24 h, 100 nL compound, profiling panel (AID 1167); details: HepG2 mitochondrial potential, higher = more signal; also: test concentration not given here
# [7] = JC-1 mitochondrial signal, unstimulated adipocytes – cell-based, JC-1 fluorescence, 3T3-L1 adipocytes, 24 h, 100 nL compound, profiling panel (AID 1168); details: JC-1 mitochondrial fluorescence, higher = more signal, called active from +8 up or from −8 down; also: test concentration not given here
# [8] = JC-1 mitochondrial signal, unstimulated myeloma cells – cell-based, JC-1 fluorescence, RPMI8226, 24 h, 100 nL compound, profiling panel (AID 1169); details: JC-1 mitochondrial potential fluorescence, higher = more signal; also: test concentration not given here
# [9] = JC-1 mitochondrial signal, unstimulated MM1S myeloma – cell-based, JC-1 fluorescence, 24 h, 100 nL compound, profiling panel (AID 1170); details: MM1S mitochondrial potential, higher = more signal; also: test concentration not given here
# [10] = resazurin metabolic signal in A549 cells – cell-based, resazurin fluorescence, 24 h, PK04 Diversity Set, profiling panel (AID 1171); details: A549 viability, higher = more signal, called active from +8 up or from −8 down; also: test concentration not given here
# [11] = resazurin metabolic signal in HepG2 cells – cell-based, resazurin fluorescence, 24 h, PK04 Diversity Set, profiling panel (AID 1172); details: HepG2 viability, higher = more signal; also: test concentration not given here
# [12] = budding yeast growth changes without added modifier – OD600, strain BY4716, 24 h, basal condition, primary screen (AID 1173); details: S. cerevisiae BY4716 growth, OD600, 24 h; higher = more signal, called active from +8 up or from −8 down
# [13] = viability profiling in MM1S myeloma cells – cell-based, resazurin fluorescence, basal, 24 h, PK04 Diversity Set, profiling panel (AID 1174); details: higher = more signal, called active from +8 up or from −8 down; also: test concentration not given here
# [14] = target: Dihydroorotate dehydrogenase (quinone), mitochondrial (Plasmodium falciparum (isolate 3D7)) (UniProt Q08210); assay: inhibition of P. falciparum DHODH – biochemical, C-terminal His tag, absorbance 600 nm, primary screen (AID 1175); details: PfDHODH enzyme, DCIP absorbance 600 nm; higher = more signal, called active from +8 up or from −8 down;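 also: recombinant parasite enzyme with a five histidine tag at its C terminus; test concentration not given here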
# Sequence of Dihydroorotate dehydrogenase (quinone), mitochondrial (Plasmodium falciparum (isolate 3D7)) (Q08210 whole entry, looked up): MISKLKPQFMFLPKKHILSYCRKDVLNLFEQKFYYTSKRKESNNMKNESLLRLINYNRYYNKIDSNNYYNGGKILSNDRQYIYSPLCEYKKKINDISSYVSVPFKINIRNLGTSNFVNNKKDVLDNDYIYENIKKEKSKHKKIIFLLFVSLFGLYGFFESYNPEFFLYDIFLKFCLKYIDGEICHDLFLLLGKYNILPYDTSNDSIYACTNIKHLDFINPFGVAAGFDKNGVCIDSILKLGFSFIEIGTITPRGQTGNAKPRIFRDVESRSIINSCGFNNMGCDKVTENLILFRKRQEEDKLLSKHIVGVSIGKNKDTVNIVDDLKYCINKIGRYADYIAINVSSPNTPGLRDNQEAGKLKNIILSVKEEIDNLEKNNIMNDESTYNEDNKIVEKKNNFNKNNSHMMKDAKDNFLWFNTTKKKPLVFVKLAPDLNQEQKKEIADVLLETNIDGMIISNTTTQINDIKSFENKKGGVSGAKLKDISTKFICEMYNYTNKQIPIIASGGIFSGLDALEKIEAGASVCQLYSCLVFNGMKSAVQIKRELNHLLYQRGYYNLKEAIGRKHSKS
# [15] = growth modulation of vineyard yeast isolate – strain RM11-1a, OD600, basal, 24 h, primary screen (AID 1177);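 also: cultures grown under basal conditions with no added stressor; test concentration not given here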; details: S. cerevisiae RM11-1a growth, OD600, 24 h; higher = more signal, called active from +8 up or from −8 down
# [16] = growth of efflux-deficient E. coli DRC39 – strain DRC39, OD650, 24 h, E. coli filamentation inducers, primary screen (AID 1178);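 also: growth measured as culture turbidity by optical density at 650 nm; test concentration not given here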; details: E. coli DRC39 acrAB, higher = more signal, called active from +8 up or from −8 down
# [17] = growth of efflux-deficient E. coli DRC39 – strain DRC39, OD650, 48 h, E. coli filamentation inducers, primary screen (AID 1179);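 also: screen aims at cell division blockers that make cells filament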; details: E. coli DRC39 delta-acrAB growth, higher = more signal, called active from +8 up or from −8 down
# [18] = viability profiling in RPMI8226 myeloma cells – cell-based, resazurin fluorescence, basal, 24 h, PK04 Diversity Set, profiling panel (AID 1180); details: higher = more signal;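 also: RPMI8826 multiple myeloma cell line at 5000 cells per well; test concentration not given here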
# [19] = target: E3 ubiquitin-protein ligase XIAP (Homo sapiens) (UniProt P98170); assay: small molecules binding XIAP protein – biophysical, small-molecule microarray, fluorescence 635 nm, primary screen (AID 1181); details: higher = more signal;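 also: score merges 667 nm emission and signal to noise over triplicate slides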
# Sequence of E3 ubiquitin-protein ligase XIAP (Homo sapiens) (P98170 whole entry, looked up): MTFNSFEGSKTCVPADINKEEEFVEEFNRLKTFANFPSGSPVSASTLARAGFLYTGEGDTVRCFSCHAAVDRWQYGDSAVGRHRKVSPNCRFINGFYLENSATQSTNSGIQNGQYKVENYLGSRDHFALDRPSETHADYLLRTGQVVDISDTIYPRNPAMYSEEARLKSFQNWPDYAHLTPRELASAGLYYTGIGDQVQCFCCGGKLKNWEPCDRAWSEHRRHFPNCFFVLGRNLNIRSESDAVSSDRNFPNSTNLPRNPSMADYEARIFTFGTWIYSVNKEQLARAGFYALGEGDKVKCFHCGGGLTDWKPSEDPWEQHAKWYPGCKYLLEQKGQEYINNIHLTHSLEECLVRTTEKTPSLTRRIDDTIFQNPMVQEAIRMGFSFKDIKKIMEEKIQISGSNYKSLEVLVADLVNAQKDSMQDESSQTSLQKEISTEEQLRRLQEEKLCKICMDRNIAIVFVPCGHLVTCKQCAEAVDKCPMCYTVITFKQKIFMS
SMILES,z-score [1],z-score [2],z-score [3],z-score [4],z-score [5],z-score [6],z-score [7],z-score [8],z-score [9],z-score [10],z-score [11],z-score [12],z-score [13],composite z-score [14],z-score [15],z-score [16],z-score [17],z-score [18],composite z-score [19]
Cc1ccc(S[C@]2(C(=O)NCCCN(C)C)CC(=O)N(C3CCCCC3)[C@@H]2c2ccc(CO)cc2I)cc1,-0.272,1.8,-4.31,-3.25,-3.08,1.8,0.794 (inactive),-0.644,-1.84,-0.835 (inactive),-1.37,-2.6 (inactive),-7.69 (inactive),0.895 (inactive),1.25 (inactive),-0.0999 (inactive),-0.737 (inactive),-5.11,-0.0636
O=C1c2ccccc2[C@](Cc2ccccc2I)(C(=O)O)[C@H](c2ccc(CO)cc2)N1C1CCCCC1,0.0699,2.82,-0.0275,0.832,-3.14,0.0952,-0.641 (inactive),-0.193,0.148,1.07 (inactive),-0.221,-1.14 (inactive),1.8 (inactive),-0.0088 (inactive),-1.05 (inactive),0.938 (inactive),0.832 (inactive),1.36,0.0225
C=C(CCCC)C(=O)CC[C@@H](OC(=O)c1cccnc1)c1cccc(OCCO)c1,1.17,0.977,-0.865,-3.38,-2.93,0.558,0.645 (inactive),-0.721,-1.68,0.468 (inactive),0.147,-1.41 (inactive),-4.18 (inactive),-1.57 (inactive),0.0831 (inactive),1.24 (inactive),0.543 (inactive),-4.13,-0.104
[N-]=[N+]=NCc1ccccc1C[C@@]1(C(=O)N2CCOCC2)N=C(c2ccc(OCCCO)cc2)O[C@@H]1c1ccccc1N=[N+]=[N-],-0.884,0.913,-0.848,-2.19,-2.3,0.944,1.11 (inactive),-0.982,-0.891,-1.75 (inactive),0.164,-1.37 (inactive),-1.22 (inactive),0.503 (inactive),1.12 (inactive),2.06 (inactive),0.612 (inactive),-1.62,0.152
C=C(COC)/C(=C/C[C@@H](OC(C)=O)c1cccc(OCCO)c1)c1cc(C(=O)OC)ccc1OC,1.1,-0.412,0.409,-1.29,0.0922,3.3,1.2 (inactive),0.127,-0.466,1.49 (inactive),1.21,-1.57 (inactive),0.49 (inactive),-0.733 (inactive),-0.489 (inactive),2.1 (inactive),1.47 (inactive),0.938,0.155
C[C@H]1COC(=O)[C@H](Cc2ccccc2)NC(=O)[C@@H](C)COC(=O)[C@H](Cc2ccccc2)NC1=O,-0.429,1.27,0.0613,0.244,1.03,0.827,0.382 (inactive),-0.405,0.0881,0.512 (inactive),0.24,-1.23 (inactive),1.04 (inactive),0.063 (inactive),-1.43 (inactive),0.253 (inactive),-0.156 (inactive),1.28,-0.127
C=CCN1C(=O)[C@@]2(O[C@@H](CCn3cc([C@H](O)c4ccccc4)nn3)[C@H]([Si](C)(C)c3ccc(OC)cc3)[C@H]2C)c2cc(N3CCOC3=O)ccc21,-0.873,3.06,-1.2,-1.81,-1.93,1.09,1.92 (inactive),-0.376,0.753,-1.97 (inactive),-0.555,-1.5 (inactive),-0.365 (inactive),-1.47 (inactive),-1.57 (inactive),1.41 (inactive),0.391 (inactive),-1.24,0.076
C[C@]1(C(=O)NCc2ccccc2)c2ccccc2C(=O)N(Cc2cc(C(F)(F)F)cc(C(F)(F)F)c2)[C@H]1c1ccc(CO)cc1,0.0361,1.95,0.292,-0.951,-1.46,1.07,-0.122 (inactive),-0.155,-0.177,0.805 (inactive),-0.331,-1.35 (inactive),0.865 (inactive),-1.4 (inactive),-2.4 (inactive),1.04 (inactive),0.528 (inactive),1.12,-0.177
CO[C@@H]1COC(=O)[C@@H]2CCCN2C(=O)CC=C[C@@H](C)[C@H](OC)COC(=O)[C@@H]2CCCN2C(=O)CC=C[C@H]1C,0.798,0.185,1.21,0.283,0.142,-0.123,1.15 (inactive),-0.695,2.22,1.82 (inactive),0.929,-1.45 (inactive),1.31 (inactive),0.319 (inactive),-0.553 (inactive),1.65 (inactive),0.987 (inactive),0.0475,-0.02
O=C1c2ccccc2[C@](Cc2ccccc2I)(C(=O)NCC(F)(F)F)[C@H](c2ccc(CO)cc2)N1Cc1ccccc1C(F)(F)F,0.187,1.31,-0.529,-2.72,-2.27,0.535,-0.225 (inactive),-0.248,0.415,1.32 (inactive),0.226,-1.29 (inactive),1.13 (inactive),-0.449 (inactive),-0.719 (inactive),0.775 (inactive),0.23 (inactive),1.69,-0.174
CC(C)(C)OC(=O)CC[C@@]1(C(=O)NCc2ccccc2)N=C(c2ccc(OCCCO)cc2)O[C@@H]1c1ccccc1,-0.595,1.16,-0.907,-2.37,-3.23,1.9,4.19 (inactive),-0.791,-0.552,-2.88 (inactive),-0.956,-0.454 (inactive),-1.49 (inactive),-0.362 (inactive),-0.801 (inactive),2.23 (inactive),1.5 (inactive),-1.76,0.174
C=CCC1=C[C@H]2[C@H]([C@@H]3C=C[C@]2(CC=C)C(=O)[C@]32CO2)[C@@]2(CO2)C1=O,-0.135,0.916,-0.732,-3.16,-2.93,0.896,1.54 (inactive),-0.201,-2.08,-1.33 (inactive),0.177,-15.3 (active),-1.92 (inactive),-0.491 (inactive),-0.763 (inactive),2.57 (inactive),1.51 (inactive),-1.12,0.147
C=CCNC(=O)[C@H]1[C@@H]2C(=O)O[C@@H](c3ccccc3)[C@@H](c3ccccc3)N2[C@@H](c2ccccc2OCCO)[C@]12C(=O)N(C(=O)OCCOC)c1ccc(C#CCC(C(=O)OC)C(=O)OC)cc12,0.208,2.2,0.128,-2.95,-3.66,0.348,1.54 (inactive),-1.02,-1.35,-0.131 (inactive),-0.234,1.06 (inactive),1.25 (inactive),0.229 (inactive),1.72 (inactive),1.11 (inactive),0.761 (inactive),-0.54,0.182
CC(C)[Si]1(C(C)C)OCc2cc(C3CC3)nc(-c3ccccc3)c21,0.0145,1.06,-0.899,-0.319,-1.54,-0.012,1.6 (inactive),-0.373,0.542,1 (inactive),0.883,-1.53 (inactive),0.972 (inactive),0.135 (inactive),-1.75 (inactive),1.39 (inactive),0.656 (inactive),0.536,0.0399
C=CC[C@]1(C(N)=O)N=C(c2ccc(OCCCO)cc2)O[C@H]1c1ccccc1CN=[N+]=[N-],0.919,2.24,-0.509,-0.562,-1.37,2.69,-0.436 (inactive),-0.434,0.501,0.01 (inactive),0.394,-1.06 (inactive),1.06 (inactive),0.199 (inactive),-0.592 (inactive),2.91 (inactive),1.21 (inactive),1.1,-0.16
CN(C)CCCC[C@@H]1NC(=O)[C@@H]2C[C@H](C(=O)O)[C@H](c3ccc(O)cc3)N2C1=O,-0.533,1.36,-1.03,-3.01,-0.102,1.26,0.292 (inactive),-0.0425,-0.971,-0.385 (inactive),-1.15,-0.976 (inactive),1.2 (inactive),-0.621 (inactive),-0.422 (inactive),0.994 (inactive),-0.0998 (inactive),0.493,0.101
CC(C)[Si](OCCCNS(=O)(=O)c1ccc(Br)cc1)(C(C)C)C(C)C,0.0609,0.279,-2.5,-3.23,-4.09,-3.5,2.29 (inactive),-0.218,0.727,-0.116 (inactive),1.49,-1.79 (inactive),0.766 (inactive),0.0026 (inactive),-2.85 (inactive),2.79 (inactive),2.3 (inactive),-1.26,-0.18
Cc1ccc(S[C@]2(C(=O)NCCN3CCOCC3)CC(=O)N(C3Cc4ccccc4C3)[C@@H]2c2ccc(CO)cc2I)cc1,1.47,1.33,-0.0794,-3.23,-1.84,0.899,-0.211 (inactive),-0.993,-1.02,0.842 (inactive),0.0862,-5.55 (inactive),-1.48 (inactive),-0.24 (inactive),-2.62 (inactive),-0.0522 (inactive),-0.169 (inactive),-1.41,0.194
O=C1O[C@@H](c2ccccc2)[C@@H](c2ccccc2)N2[C@@H](c3ccc(O)cc3)[C@]3(C(=O)Nc4ccccc43)[C@@H](C(=O)N3CCN(c4ncccn4)CC3)[C@H]12,0.661,-0.957,1.15,-1.16,-1.77,-0.235,1.72 (inactive),-0.455,-0.618,-0.133 (inactive),0.838,-0.863 (inactive),-0.798 (inactive),-0.63 (inactive),-0.0045 (inactive),0.208 (inactive),1.05 (inactive),-0.442,-0.311
